We go through 40 compounds from PubChem BioAssay AID493168 (National Center for Advancing Translational Sciences (NCATS), 2011).

Molecules are shown by their SMILES. Records with an inconclusive call do not appear. Values without a mark were called inactive. The source made the active and inactive calls. The call rests on the fitted dose curve; in most records, active means well fitted inhibition curve with a large enough effect; inconclusive means small, poorly fitted or top-dose-only effect, or effect the other way; inactive means flat fitted curve, though single readings scatter.
Potency means the concentration at half of the fitted maximal effect.

The target of this assay is Ubiquitin carboxyl-terminal hydrolase 2 (Homo sapiens) (UniProt O75604). Nature of the assay: Confirmation Assay for Inhibitors of Ubiquitin-specific Protease USP2a Using CHOP2 as the Reporter. Further: nearly all actives have a fitted effect of over 55% in size.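 On activity change, negative = inhibition: plate controls were DMSO wells for no effect and full inhibition by NEM control for full effect.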 Particulars: USP2 core, Ub-CHOP2 coupled reporter fluorescence; series mostly up to 38.3 µM; activity change, negative = inhibition: at the top concentration. In outline: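 USP2 core (10 nM final) was preincubated with compound for 30 min at RT in Tris-HCl pH 8.0, CaCl2, beta-mercaptoethanol, CHAPS. Ub-CHOP2 and reporter substrate (25 nM final each) were added, and fluorescence (Ex 485/Em 531 nm) was read after 60 min.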
Sequence of Ubiquitin carboxyl-terminal hydrolase 2 (Homo sapiens) (O75604 whole entry, looked up): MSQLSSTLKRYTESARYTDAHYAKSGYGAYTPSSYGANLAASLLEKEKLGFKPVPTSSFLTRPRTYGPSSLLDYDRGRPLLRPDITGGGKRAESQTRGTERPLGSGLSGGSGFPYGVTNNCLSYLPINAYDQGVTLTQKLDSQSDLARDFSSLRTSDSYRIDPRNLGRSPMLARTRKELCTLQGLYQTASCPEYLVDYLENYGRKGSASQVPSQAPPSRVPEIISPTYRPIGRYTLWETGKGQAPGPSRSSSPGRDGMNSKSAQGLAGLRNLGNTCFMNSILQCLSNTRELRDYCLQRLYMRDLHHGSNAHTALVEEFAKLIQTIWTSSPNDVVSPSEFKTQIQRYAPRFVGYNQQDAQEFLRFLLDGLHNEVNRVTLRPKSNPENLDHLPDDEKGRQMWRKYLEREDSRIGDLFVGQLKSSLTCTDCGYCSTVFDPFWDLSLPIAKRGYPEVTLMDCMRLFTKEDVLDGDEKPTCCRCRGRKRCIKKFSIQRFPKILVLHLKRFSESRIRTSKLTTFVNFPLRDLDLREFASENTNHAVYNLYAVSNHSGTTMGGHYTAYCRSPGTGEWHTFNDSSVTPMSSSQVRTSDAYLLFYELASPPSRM
As to `C/C(CC(=O)N1CCCC1)=N\NC(=O)c1cc2ccccc2cc1O`, the “activity change, negative = inhibition” value was 4.2%.
On the same count and under the same terms, in the case of `Cc1ccc(/C=C/S(=O)(=O)N2CCC(C(=O)O)CC2)cc1` it was 1.75%; in that of `C/C(Cn1nnc2ccccc21)=N\OC(=O)c1ccccc1C`, 5.51%.
Turning to `CCn1cc(C(=O)N2CCOCC2)c(=O)c2cc(S(=O)(=O)N(C)C)ccc21`, the “activity change, negative = inhibition” value was 2.43%.
For `CC1CCCC(NC(=O)C2N(CCCN3CCCC3)C(=O)C3C(C(=O)Nc4ccc(Cl)cc4)C4C=CC32O4)C1C` (stereo not given), the “activity change, negative = inhibition” value was 0.321%.
Regarding `N#Cc1c(Nc2ccc(Cl)cc2)s[nH]c1=O`, the “activity change, negative = inhibition” value is -0.326%.
`O=C1NC[C@@H](c2ccccc2)OC(=O)[C@@H](Cc2ccc(F)cc2)CC/C=C/C[C@@H]1CC(=O)N(CCO)Cc1ccccc1`: the “activity change, negative = inhibition” value is 1.12%.
On the same count and under the same terms, in the case of `O=C(/C=N/O)NCc1cccnc1` it was 0.699%; in that of `CN(C)S(=O)(=O)c1cccc(NC(=S)NNC(=O)c2cc3ccccc3cc2O)c1`, -3.66%.
Regarding `Nc1c(C(=O)NCC2CCCO2)sc2nc3c(c(-c4ccco4)c12)CC/C3=C\c1ccco1` (stereo not given), the Potency is 4.14 µM (active).
Regarding `Cc1n[nH]c(C)c1S(=O)(=O)N1CCCC(C(=O)Nc2nccs2)C1` (stereo not given), the “activity change, negative = inhibition” value was 1.19%.
In the case of `O=C(CCNc1cccc(Cl)c1)c1ccco1`, the “activity change, negative = inhibition” value is -4.03%.
Same read-out and setting: the result for `Cn1cccc1CC(=O)N/N=C/C=C/c1ccco1` reads -10.7%.
Take `COc1ccc2[nH]c(=O)c(CN(C3CCCCC3)C(c3nnnn3Cc3ccco3)C(C)C)cc2c1` (stereo not given): the Potency was 10.4 µM (active).
Take `COc1ccc(NC(=O)CSc2ncccc2C(=O)OC(C)C)cc1OC`: the “activity change, negative = inhibition” value is 1.81%.
As for `Cc1ccc(Nc2nc(N)nc(CN3CCN(C(=O)c4ccco4)CC3)n2)cc1Cl`, the “activity change, negative = inhibition” value was -2.65%.
For `Cc1ccc2[nH]c(=O)c(COC(=O)c3ccccn3)cc2c1`, the “activity change, negative = inhibition” value is 3.32%.
On the same count and under the same terms, in the case of `CCOC(=O)C(C)Sc1nnc(Cn2c(=O)sc3ccccc32)n1-c1ccccc1` (stereo not given) it was -7.73%; in that of `Cc1c(NC(=O)C2CCCN(S(=O)(=O)c3cnc[nH]3)C2)c(=O)n(-c2ccccc2)n1C` (stereo not given), 4.21%.
For `COC(=O)CC1Oc2ccc(C)cc2NC1=O` (stereo not given), the “activity change, negative = inhibition” value was 5.71%.
For the compound `CCOc1cc(N2CCOCC2)c(OCC)cc1NC(=O)Cc1cn2ccsc2n1`, the “activity change, negative = inhibition” value was -2.39%.
Regarding `CC1(C)CC(=O)C=C(NCc2cccs2)C1`, the “activity change, negative = inhibition” value is -0.275%.
Take `COc1ccc(CCN2C(=O)/C(=C\c3ccco3)SC2=S)cc1OC`: the “activity change, negative = inhibition” value was -2.75%.
In the case of `O=C(CCN1C(=O)/C(=C\c2ccco2)SC1=S)Nc1ccc(C(=O)O)c(O)c1`, the Potency is 13.1 µM (active).
With `O=C(Nc1cccc(C(F)(F)F)c1)/C(=C\c1ccco1)NC(=O)c1cccs1`, the “activity change, negative = inhibition” value is 1.73%.
On the same count and under the same terms, the result for `O=C(Nc1cccc(S(=O)(=O)N2CCCC2)c1)c1cncc(Br)c1` reads -0.951%; that for `COc1cc(C)ccc1OCCOc1cc(C)ccc1Cl`, 6.42%; that for `CCC(C)(C(=O)NC1CCCCC1)N(C(=O)C1CCC(=O)N1)c1ccccc1` (stereo not given), -1.54%.
As to `CCOC(=O)c1[nH]c2ccc(OC)cc2c1NC(=O)CCN1CCCC(C)C1` (stereo not given), the “activity change, negative = inhibition” value is -2.89%.
Consider `O=C1OC[C@@H]2CCCN2C(=O)[C@@H](CC(=O)N(CCO)Cc2ccccc2)C/C=C\C[C@@H]1Cc1ccc(F)cc1`, for which the “activity change, negative = inhibition” value was 2.66%.
With `Cc1cc(C(=O)Nc2ccccc2N2CCOCC2)c2ccccc2n1`, the “activity change, negative = inhibition” value is 1.25%.
Turning to `Cc1ccc(-c2cc(-c3ccc(C)cc3)[n+](-c3ccc(C(=O)[O-])cc3)c(-c3ccc(C)cc3)c2)cc1`, the “activity change, negative = inhibition” value is -2.45%.
On the same count and under the same terms, the result for `CCOC(=O)C1CCCN(CC(=O)Nc2c(C(=O)OC)[nH]c3ccc(C)cc23)C1` (stereo not given) reads -1.36%.
Same read-out and setting: in the case of `CC(C)c1ccc(NC(=O)C(c2ccc3c(c2)OCO3)N2CCCCC2)cc1` (stereo not given) it was 1.37%; in that of `COc1ccc(-c2nnn(CC(=O)N3CCOCC3)n2)cc1`, 5.99%.
Take `CC(C(=O)Nc1ccc(C(=O)O)c(O)c1)N1C(=O)/C(=C\c2ccco2)SC1=S` (stereo not given): the Potency was 16.5 µM (active).
Regarding `COc1ccc(NC(=O)c2cc(-c3ccco3)nc3ccccc23)cc1S(=O)(=O)N1CCOCC1`, the Potency was 18.5 µM (active).
On to `Cc1ccc(S(=O)(=O)N2CCOCC2)cc1NC(=O)CN1C(=O)NC(C)(c2ccc(Cl)cc2Cl)C1=O` (stereo not given), for which the “activity change, negative = inhibition” value was 4.88%.
`CC(OC(=O)c1nsc(Cl)c1Cl)C(=O)NCc1ccco1` (stereo not given): the “activity change, negative = inhibition” value is -1.99%.
Regarding `CCOC(=O)N1CCN(S(=O)(=O)c2ccc(C)cc2)C1c1ccc(OC)cc1` (stereo not given), the “activity change, negative = inhibition” value is -1.44%.
